Screens from PubChem BioAssay.
LmPK inhibitor: LmPK (Leishmania mexicana) enzyme inhibition | Q27686 | 0.37% of 290,000 active | Potency, µM (highest dose often 57.5 µM), for inactives: at the top dose activity change, negative = inhibition, hits mostly inhibitors | purified LmPK, Kinase-Glo ATP luminescence, 1 h; active = well fitted curve in the direction sought with a large enough effect; inconclusive = small, poorly fitted or top-dose-only effect, or another doubt; inactive = no such curve, though single readings can be large; an effect the other way counts as inactive or inconclusive; note: potency is the fitted concentration of half-maximal effect; % is set by controls: 0 for no effect and ±100 for the full control effect
Target sequence (Q27686 whole entry, looked up): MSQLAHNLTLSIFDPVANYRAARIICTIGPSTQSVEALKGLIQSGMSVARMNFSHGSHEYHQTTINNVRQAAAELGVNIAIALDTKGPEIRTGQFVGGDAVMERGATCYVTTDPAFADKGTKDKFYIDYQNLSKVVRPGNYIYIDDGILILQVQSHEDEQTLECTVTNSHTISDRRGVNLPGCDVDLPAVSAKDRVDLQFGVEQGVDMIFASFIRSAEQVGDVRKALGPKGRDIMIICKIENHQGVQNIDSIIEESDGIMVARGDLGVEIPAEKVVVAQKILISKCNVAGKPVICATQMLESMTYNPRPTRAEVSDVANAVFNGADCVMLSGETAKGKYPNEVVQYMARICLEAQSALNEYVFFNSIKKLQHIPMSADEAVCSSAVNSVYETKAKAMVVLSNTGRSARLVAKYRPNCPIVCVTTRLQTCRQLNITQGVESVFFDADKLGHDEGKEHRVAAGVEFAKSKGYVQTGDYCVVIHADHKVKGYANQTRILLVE
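qHTS format; LmPK 0.1 nM; substrates PEP 0.5 mM and ADP 0.1 mM. One-hour room-temperature incubation, then coupled luciferase luminescence; 0.5 nM enzyme wells mark activation.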
Tb PYK inh: T. brucei pyruvate kinase inhibition; Q57TT1; TbPYK enzyme, Kinase-Glo Plus ATP luminescence, 45 min; Potency, µM (series often up to 76.8 µM), inactives show top-dose activity, negative = inhibition, usual class: inhibitors; 0.12% of 410,000 active; AID 624173; active = well fitted curve in the direction sought with a large enough effect; inconclusive = small, poorly fitted or top-dose-only effect, or another doubt; inactive = no such curve, though single readings can be large; an effect the other way counts as inactive or inconclusive; note: potency is the fitted concentration of half-maximal effect; % is set by controls: 0 for no effect and ±100 for the full control effect; nearly all actives have a fitted effect of over 50% in size
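ADP (130 uM final) triggers the TbPYK reaction after compound addition; incubation is 45 min at room temperature. Kinase-Glo Plus is then added and luminescence imaged. Normalized data are fitted to concentration-effect curves.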
Shiga toxin inh: blocks Shiga toxin action in Vero cells. 9.2% of 290,000 active. AID 2315. Vero cells, Shiga toxin protein synthesis inhibition reporter. inhibition, % at 38.7 µM; in the data active = inhibition mostly above about 28%, no sharp cut-off; inactive = mostly below about 43%; note: 0% is about no effect
SARS PLP yeast: blocks SARS-CoV papain-like protease in a yeast assay | S. cerevisiae expressing SARS-CoV PLpro, growth rescue | Potency, µM (highest dose often 32.9 µM), for the others: at the top dose activity, positive = growth rescue, usual class: activators | 0.19% of 330,000 active | AID 485353; note: potency is the fitted concentration of half-maximal effect; 0% is about no effect; nearly all actives have a fitted effect of over 55% in size
CHX counter: affects cycloheximide protein synthesis inhibition readout, counter-screen. 12% of 300,000 active. cell reporter, cycloheximide protein synthesis inhibition counterscreen. AID 2314. max response, %; in the data active = max response mostly above about 13%, no sharp cut-off; inactive = mostly below about 14%; note: read at 38.3 µM for the half of the compounds with a filed dose; 0% is about no effect
NS1 inh: influenza NS1 inhibition; Potency, µM (highest dose often 46.1 µM), inactives show top-dose activity, positive = more growth; AID 2326; 0.4% of 270,000 active; note: potency is the fitted concentration of half-maximal effect; actives are rising curves; nearly all actives have a fitted effect of over 50% in size
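Compounds were scored for reversing the slow growth caused by influenza A NS1 in S. cerevisiae, measured by optical density at 600 nm. Assay medium contained 2% galactose at pH 6.0; NS1-free yeast of the same strain were the positive control.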
An asterisk follows results filed as active; ? = inconclusive; · = not tested or not shown; + = active, no number; [ ] = another dose, or the depositor's remark. Shown is part of a subset that was picked to be rich in hits. Unless noted, calls come from the whole dose curve.

SMILES | LmPK inhibitor | Tb PYK inh | Shiga toxin inh | SARS PLP yeast | CHX counter | NS1 inh
Cc1ccc(C(CC(=O)c2ccco2)SCCO)cc1 (centres undefined) | -17% | 0% | 72* | -5% | 38* | -5%
CC(=O)c1ccc(N2CCN(C(=O)Nc3ccc(F)cc3)CC2)cc1 | -2% | · | 42 | -10% | 21* | ·
c1cncc(CNc2nc(-c3cccnc3)nc3ccccc23)c1 | 0% | 1% | -10 | 1% | -4 | -3%
Cc1ccc(CNC(=O)/C=C/c2c(Cl)cccc2Cl)cc1 | -1% | -23% | -11 | -3% | -5 | 11%
O=C(c1ccc(Br)o1)N1N=C(c2ccc(Cl)cc2)CC1c1ccco1 (centres undefined) | -4% | -2% | 31 | -4% | 25 | 0%
COc1ccc(NC(=O)c2nnn(Cc3nc(-c4cc(OC)c(OC)c(OC)c4)oc3C)c2C)cc1Cl | · | 3% | · | · | · | ·
O=C(NCc1cccc(F)c1)c1ccc2nc(CCc3ccccc3)oc2c1 | · | -3% | · | · | · | ·
O=C(N/N=C/c1c[nH]c2ccccc12)c1cccc([N+](=O)[O-])c1 | 4% | 9% | 17 | -10% | 26* | 14%
CC(C)c1cc2c(s1)c1cnn(Cc3ccccc3F)c(=O)c1n2C | · | · | 17 | · | 8 | ·
N#Cc1ccc(CN2CCN(C(=O)CCNS(=O)(=O)c3ccc(F)c(F)c3)CC2)cc1 | · | -3% | · | 1% | · | ·
Cc1cc(-c2csc(NC(=O)c3ccc(=O)[nH]c3)n2)c(C)n1Cc1ccco1 | 0% | -22% | 10 | 0% | 1 | 5%
O=C(Nc1ccc(N2CCOCC2)cc1)c1ccc(S(=O)(=O)NCc2ccco2)cc1 | 2% | 0% | -3 | 0% | 7 | 5%
COc1cccc(C(=O)OCC(=O)N2CCc3ccccc32)c1OC | · | -4% | · | 4% | · | ·
Cc1ccc(-c2nc(-c3ccncc3)no2)cc1C | -10% | -2% | 133* | 0% | 52* | -1%
COc1ccc(-c2c(C)c3ccc(OCC(C)=O)cc3oc2=O)cc1 | -3% | · | 110* | 2% | 49* | -5%
CSC(=[SH+])N=N/C(=C1/C=CC=CN1)c1ccccn1.[Cu][Br] | · | · | · | · | · | 21%
CCC1(c2ccccc2)NC(=S)N(c2ccc(C)cc2)N1 (centres undefined) | -13% | ? | 54 | 11% | 27* | ·
O=C(OCc1ccc(COC(=O)c2ccccn2)cc1)c1ccccn1 | -12% | -5% | 66* | -6% | 30* | -13%
COc1ccc(S(=O)(=O)N2CCOC23CCN(S(=O)(=O)c2ccc(Cl)cc2)CC3)cc1 | · | -8% | · | -5% | · | ·
CCCc1nn(C)c(C(=O)Nc2cccc(CC)c2)c1Cl | -7% | -1% | + | 8% | 18* | -18%
Cc1cc(C(=O)NC(=S)Nc2cccc(NC(=O)C(C)C)c2)ccc1[N+](=O)[O-] | -6% | -3% | 10 | -25% | 36* | -1%
Cc1ccc(C2CC(c3ccccc3)=NN2c2ccccc2)o1 (centres undefined) | -4% | -15% | 64* | -18% | 21* | -27%
O=C(NCc1ccc(Cl)cc1)N1CCN(C(=O)c2ccccc2)CC1 | · | 6% | · | · | · | ·
COc1ccc(NC(=O)c2cc3ccccc3o2)cc1 | -13% | 0% | 94* | -9% | 39* | -139%
O=C1N(c2ccc(Cl)cc2)C(c2ccccc2)N2CCCN12 (centres undefined) | 1% | 33% | 9 | -5% | 0 | 5%
SMILES | LmPK inhibitor | Tb PYK inh | Shiga toxin inh | SARS PLP yeast | CHX counter | NS1 inh
O=C(/C=C/c1ccco1)NCC1(c2ccccc2)CCCC1 | -2% | -10% | 48* | -16% | 105* | -12%
COc1ccc(NC(=O)COc2ccccc2)cc1Cl | 3% | -1% | · | -5% | 13 | -28%
Clc1ccc(OCCSc2ncccn2)c(Br)c1 | -8% | -4% | 118* | -4% | 41* | -33%
CC(C)n1cnc2cc(NCc3nc4ccccc4n3C)ccc21 | ? | -27% | 82* | 6% | 73* | -22%
O=C(O)c1ccc(Nc2nc3c(s2)CCCC3)cc1 | -24% | -12% | -32 | 0% | -5 | 4%
O=C(COC(=O)/C=C/c1ccccc1[N+](=O)[O-])NC(=O)NC1CCCC1 | · | -2% | · | -3% | · | ·
O=C(Nc1cccc(NC(=O)c2nccc3ccccc23)c1)c1ccco1 | -2% | 3% | 130* | -7% | 45* | -44%
COc1ccc(-c2nnc(SCC(=O)N3CCCC3)o2)c(OC)c1 | 0% | -3% | 46* | -2% | 18 | 2%
COC(=O)C(C)N1C(=O)S/C(=C\c2cc(C)n(-c3ccccn3)c2C)C1=O (centres undefined) | -1% | -12% | 90* | 4% | 43* | 2%
COc1ccc(-c2csc(Nc3cccnc3)n2)cc1 | 3% | -3% | 99* | · | 52* | -7%
CC1CCN(CC(=O)Nc2ccc3c(c2)OCO3)CC1 | · | 1% | · | -4% | · | ·
Cc1cccc(OCCCC(=O)NC2CCCCC2)c1 | 4% | 5% | -12 | -1% | 1 | 4%
COC(=O)Cc1c(C)c2ccc(OCC(C)=O)c(C)c2oc1=O | -10% | -11% | 92* | -3% | 43* | -27%
CCC(=O)Nc1cccc(C(=O)Nc2nccs2)c1 | 2% | -5% | 23 | 0% | 14 | 1%
Cc1cccnc1NC(=O)Nc1ccccc1 | -2% | 0% | 49* | 0% | 27* | -42%
COC(=O)N/N=C/c1cc(OC)c(O)c([N+](=O)[O-])c1 | -7% | -13% | 77* | 16% | 92* | 16%
COc1cc(N(C)C)cc(CN(C)CCc2ccc([N+](=O)[O-])cc2)c1O | · | · | 20 | · | 7 | ·
O=C(Nc1ccc(C(=O)N2CCC(N3CCCC3)CC2)cc1)c1ccc(Br)o1 | · | -1% | · | 0% | · | ·
O=C(C[n+]1ccc(-c2ccccc2)cc1)Nc1ccc([N+](=O)[O-])cc1 | -10% | 0% | -6 | 4% | 1 | 2%
O=C(c1ccco1)N1CCN=C1SCc1ccc(F)cc1 | -2% | -2% | -5 | 0% | -5 | -42%
CC(C)OC(=O)CC(=O)CSc1nc2c(cc1C#N)CCCC2 | -5% | 1% | 82* | · | 37* | -4%
O=C(/C=C/c1ccco1)NC1=NCCS1 | -11% | -6% | 43* | -3% | 61* | 14%
Cn1c(SCC(=O)NCCN2C(=O)CSC2=O)nnc1-c1ccccc1 | 0% | 3% | -5 | -5% | -3 | 9%
COc1ccccc1N1CCN(/N=C/c2ccc(O)c(O)c2)CC1 | -20% | ? | 55* | 2% | 38* | 1%
COc1ccc(/C=N/N2CCN(Cc3ccccc3)CC2)cc1 | -3% | 7% | 4 | 7% | 2 | -5%
CC(=O)c1cnc2nc(SCc3ccccc3)nn2c1C | -1% | -7% | 47* | 1% | 35* | -6%
Cc1ccc(Sc2ccc(N3CCC(C(=O)Nc4ccc(C)c(F)c4)CC3)nn2)cc1 | · | 7% | · | · | · | ·
Cn1c(=O)c(=O)n(C)c2cc(S(=O)(=O)N3CCN(c4ccccc4)CC3)ccc21 | · | 0% | · | · | · | ·
COc1ccc(CCNC(=O)COC(=O)c2ccc(N3CCCC3=O)cc2)cc1 | -3% | 6% | 1 | 3% | -3 | ·
